PubChem BioAssay (Tox21)
Results filed as inconclusive are left out. Calls of active or inactive are those of the source. Unless noted, the call rests on the fitted dose curve; in most records, active means well fitted curve in the direction sought with a large enough effect in the repeat runs; inconclusive means weak or mixed curves; inactive means no such curve, though single readings can be large; an effect the other way counts as inactive or inconclusive.

Legend:
[1] = qHTS assay to identify aromatase inhibitors - cell viability counter screen (AID 743084);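 further: cells stimulated with testosterone during compound exposure; nearly all actives have a fitted effect of over 55% in size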
[2] = target: Aryl hydrocarbon receptor (Homo sapiens) (UniProt P35869); test: qHTS assay to identify small molecule that activate the aryl hydrocarbon receptor (AhR) signaling pathway (AID 743085);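 further: HG2L7.5c1 human HepG2 liver cells with stably integrated DRE-driven firefly reporter; series mostly up to about 70 µM; nearly all actives have a fitted effect of over 15% in size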
Aryl hydrocarbon receptor (Homo sapiens), sequence (P35869 whole entry, looked up): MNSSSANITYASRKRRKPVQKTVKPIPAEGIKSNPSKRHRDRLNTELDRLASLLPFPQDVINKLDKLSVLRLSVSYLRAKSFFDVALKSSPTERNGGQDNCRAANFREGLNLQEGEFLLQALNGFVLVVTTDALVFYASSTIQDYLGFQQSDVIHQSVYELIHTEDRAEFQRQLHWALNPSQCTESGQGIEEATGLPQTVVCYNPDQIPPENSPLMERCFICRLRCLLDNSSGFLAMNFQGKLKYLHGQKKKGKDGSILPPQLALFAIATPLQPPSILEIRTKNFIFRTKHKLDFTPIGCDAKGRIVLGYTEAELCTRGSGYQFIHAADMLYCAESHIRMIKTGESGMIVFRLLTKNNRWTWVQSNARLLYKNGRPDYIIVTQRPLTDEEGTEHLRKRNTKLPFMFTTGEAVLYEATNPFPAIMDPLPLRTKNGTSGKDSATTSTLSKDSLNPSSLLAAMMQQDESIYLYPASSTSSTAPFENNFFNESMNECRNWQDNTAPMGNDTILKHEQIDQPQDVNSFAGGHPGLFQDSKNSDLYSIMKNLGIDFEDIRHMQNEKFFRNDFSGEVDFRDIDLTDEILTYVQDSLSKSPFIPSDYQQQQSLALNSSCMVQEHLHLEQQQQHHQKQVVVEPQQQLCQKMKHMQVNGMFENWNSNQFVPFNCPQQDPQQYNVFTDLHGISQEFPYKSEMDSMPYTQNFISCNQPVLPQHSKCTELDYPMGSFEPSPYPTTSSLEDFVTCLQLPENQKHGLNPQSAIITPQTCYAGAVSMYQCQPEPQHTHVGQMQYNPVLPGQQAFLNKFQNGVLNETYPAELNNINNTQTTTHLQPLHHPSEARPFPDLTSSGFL
In short: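 Reporter assay in engineered HepG2 line HG2L7.5c1, whose plasmid carries twenty dioxin responsive elements upstream of firefly luciferase. Treatment lasted 24 h at 37C; ONE-Glo luminescence gauged induction.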

[3] = qHTS assay to identify small molecule that activate the aryl hydrocarbon receptor (AhR) signaling pathway - cell viability counter screen (AID 743086);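 further: HepG2 liver cells carrying the AhR DRE luciferase reporter; series mostly up to about 70 µM; nearly all actives have a fitted effect of over 45% in size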
In short: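 HepG2-AhR-luc (HG2L7.5c1) cells, 4000/well, were preincubated 5 h at 37C, exposed to compound in qHTS format for 24 hr at 37C, then given CellTiter-Fluor for 30 min; viability was read as fluorescence in the reporter wells.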

[4] = target: Peroxisome proliferator-activated receptor gamma (Homo sapiens) (UniProt P37231); test: qHTS assay to identify small molecule agonists of the peroxisome proliferator-activated receptor gamma (PPARg) signaling pathway (AID 743094; active means well fitted activation curve with a large enough effect in the signal ratio in the repeat runs, not every such curve was filed as active; the % refers to the signal ratio)
Peroxisome proliferator-activated receptor gamma (Homo sapiens), sequence (P37231 whole entry, looked up): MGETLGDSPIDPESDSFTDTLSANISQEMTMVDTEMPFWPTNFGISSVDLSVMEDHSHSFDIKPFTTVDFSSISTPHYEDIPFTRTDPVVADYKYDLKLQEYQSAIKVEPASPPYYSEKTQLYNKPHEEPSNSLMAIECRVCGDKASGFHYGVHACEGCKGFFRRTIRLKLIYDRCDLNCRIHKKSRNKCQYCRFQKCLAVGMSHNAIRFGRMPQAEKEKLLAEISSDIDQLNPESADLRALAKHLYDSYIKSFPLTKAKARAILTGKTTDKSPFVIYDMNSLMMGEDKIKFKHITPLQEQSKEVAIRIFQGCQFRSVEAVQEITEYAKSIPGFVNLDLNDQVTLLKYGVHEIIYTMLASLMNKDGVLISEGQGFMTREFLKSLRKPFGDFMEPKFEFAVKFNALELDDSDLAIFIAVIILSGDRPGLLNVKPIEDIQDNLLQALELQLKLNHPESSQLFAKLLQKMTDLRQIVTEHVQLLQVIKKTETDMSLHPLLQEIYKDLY
In short: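 Following 5 h plating at 37C, PPARg-bla HEK293H cells receive compound or DMSO for 17 h; fluorescence intensity is recorded after LiveBLAzer B/G loading for 1 h at room temperature.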

[5] = target: Peroxisome proliferator-activated receptor gamma (Homo sapiens) (UniProt P37231); test: qHTS assay to identify small molecule antagonists of the peroxisome proliferator-activated receptor gamma (PPARg) signaling pathway (AID 743191; calls by dose curve; further: series mostly up to about 63 µM; nearly all actives have a fitted effect of over 30% in size)
In short: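 GeneBLAzer PPARg UAS-bla HEK293H cells carrying a UAS-driven beta-lactamase reporter were plated at 3000 cells/well, preincubated 5 h at 37C, then given compound for 17 h at 37C; LiveBLAzer B/G FRET substrate was read after 1 h at room temperature.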

[6] = qHTS assay to identify small molecule antagonists of the peroxisome proliferator-activated receptor gamma (PPARg) signaling pathway - cell viability counter screen (AID 743194); settings: Potency: co-treated with 50 nM rosiglitazone; further: nearly all actives have a fitted effect of over 55% in size
In short: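 PPARg-UAS-bla HEK293H cells were plated, rested 5 h at 37 C, then treated with compounds plus rosiglitazone (50 nM final) for 17 h at 37 C; viability was then read by CellTiter-Glo luminescence after 30 min at room temperature.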

[7] = qHTS assay for small molecule agonists of the antioxidant response element (ARE) signaling pathway (AID 743202; active means well fitted activation curve with a large enough effect in the signal ratio in the repeat runs, not every such curve was filed as active; the % refers to the signal ratio)
In short: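 Read-out: LiveBLAzer B/G FRET substrate fluorescence after 2 h at room temperature, following 16 h compound treatment at 37 C of HepG2 cells carrying an ARE-driven beta-lactamase reporter.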

[8] = qHTS assay for small molecule activators of the heat shock response signaling pathway (AID 743210; active means well fitted activation curve with a large enough effect in the signal ratio in the repeat runs, with a control signal flat, not every such curve was filed as active; the % refers to the signal ratio; further: series mostly up to about 63 µM)
In short: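 HSE-bla HeLa cells (beta-lactamase reporter under heat shock response elements) were exposed to compounds for 5 h at 37 C, then loaded with LiveBLAzer B/G FRET substrate for 2.5 h at room temperature before fluorescence reading.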

[9] = qHTS assay to identify small molecule agonists of the peroxisome proliferator-activated receptor delta (PPARd) signaling pathway - cell viability counter screen (AID 743211); further: nearly all actives have a fitted effect of over 55% in size
In short: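 Multiplexed format: after the 2 h room-temperature LiveBLAzer B/G FRET step, CellTiter-Glo was added to the same wells. Luminescence after 30 min gave cell viability; compound exposure was 17 h at 37C.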

[10] = target: Peroxisome proliferator-activated receptor delta (Homo sapiens) (UniProt Q03181); test: qHTS assay to identify small molecule agonists of the peroxisome proliferator-activated receptor delta (PPARd) signaling pathway (AID 743212; calls by dose curve)
Peroxisome proliferator-activated receptor delta (Homo sapiens), sequence (Q03181 whole entry, looked up): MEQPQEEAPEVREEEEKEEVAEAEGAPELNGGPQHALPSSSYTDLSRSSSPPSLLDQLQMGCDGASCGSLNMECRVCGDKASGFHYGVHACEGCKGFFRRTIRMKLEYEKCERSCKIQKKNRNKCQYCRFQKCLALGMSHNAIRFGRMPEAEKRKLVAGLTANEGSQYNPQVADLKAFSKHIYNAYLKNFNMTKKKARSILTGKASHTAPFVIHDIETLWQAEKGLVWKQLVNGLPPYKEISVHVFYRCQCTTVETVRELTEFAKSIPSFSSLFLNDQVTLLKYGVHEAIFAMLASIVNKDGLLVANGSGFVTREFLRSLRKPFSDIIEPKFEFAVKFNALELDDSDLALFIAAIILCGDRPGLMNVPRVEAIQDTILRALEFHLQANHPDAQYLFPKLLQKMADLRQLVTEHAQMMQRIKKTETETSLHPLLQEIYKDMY
In short: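 GeneBLAzer PPARd UAS-bla HEK293H cells (beta-lactamase reporter under UAS control), plated and rested 5 h at 37 C, then exposed to compounds in DMSO at 37 C; LiveBLAzer B/G FRET substrate added, 2 h room temperature, fluorescence read.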

[11] = target: Peroxisome proliferator-activated receptor delta (Homo sapiens) (UniProt Q03181); test: qHTS assay to identify small molecule antagonists of the peroxisome proliferator-activated receptor delta (PPARd) signaling pathway (AID 743215; active means well fitted inhibition curve with a large enough effect in the signal ratio in the repeat runs, not every such curve was filed as active; the % refers to the signal ratio;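 further: cells stimulated with agonist L165041 at 300 nM final during compound exposure; series mostly up to about 62 µM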)
In short: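 With L165041 present at 300 nM final, compounds were incubated 17 h at 37 C on PPARd UAS-bla HEK293H cells. A FRET-based beta-lactamase substrate was then applied for 2 h at room temperature and fluorescence intensity recorded.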

[12] = qHTS assay to identify small molecule agonists of the farnesoid-X-receptor (FXR) signaling pathway - cell viability counter screen (AID 743218); further: nearly all actives have a fitted effect of over 45% in size
In short: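 After 16 h at 37 C with test compounds, FXR-bla HEK 293T cells were given LiveBLAzer B/G substrate for 2 h at RT and then CellTiter-Glo; luminescence was taken after 30 min.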

[13] = qHTS assay to identify small molecule antagonists of the farnesoid-X-receptor (FXR) signaling pathway - cell viability counter screen (AID 743221; active means well fitted cell-killing curve with a large enough effect in the repeat runs, not every such curve was filed as active; further: nearly all actives have a fitted effect of over 50% in size)
In short: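 CellTiter-Glo, 30 min RT, luminescence; same wells as the LiveBLAzer FRET read. Cells: FXR-UAS-bla HEK 293T. Treatment: compound with chenodeoxycholic acid 50 uM final, 16 h at 37 C.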

[14] = target: Vitamin D3 receptor (Homo sapiens) (UniProt P11473); test: qHTS assay to identify small molecule agonists of the vitamin D receptor (VDR) signaling pathway (AID 743222; calls by dose curve)
Vitamin D3 receptor (Homo sapiens), sequence (P11473 whole entry, looked up): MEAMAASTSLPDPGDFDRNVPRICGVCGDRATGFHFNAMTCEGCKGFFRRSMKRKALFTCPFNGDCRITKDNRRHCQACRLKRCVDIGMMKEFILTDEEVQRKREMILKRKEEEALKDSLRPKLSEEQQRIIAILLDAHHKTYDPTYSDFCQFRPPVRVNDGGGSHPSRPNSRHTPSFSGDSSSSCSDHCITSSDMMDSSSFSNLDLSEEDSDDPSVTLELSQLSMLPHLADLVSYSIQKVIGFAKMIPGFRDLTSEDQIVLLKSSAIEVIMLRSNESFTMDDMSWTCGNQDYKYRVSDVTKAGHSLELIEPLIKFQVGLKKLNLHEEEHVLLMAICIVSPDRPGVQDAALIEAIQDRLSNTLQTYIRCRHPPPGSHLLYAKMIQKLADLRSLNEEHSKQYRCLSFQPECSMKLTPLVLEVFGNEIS
In short: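 VDR-bla cells were seeded, left 4 h, treated with compounds in DMSO for 16 h, incubated 2 h at RT with B/G FRET substrate, and read for fluorescence.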

[15] = target: Vitamin D3 receptor (Homo sapiens) (UniProt P11473); test: qHTS assay to identify small molecule antagonists of the vitamin D receptor (VDR) signaling pathway (AID 743223; active means well fitted inhibition curve with a large enough effect in the signal ratio in the repeat runs, not every such curve was filed as active; the % refers to the signal ratio)
In short: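 After VDR-bla cells are plated and left 4 h at 37C, DMSO-dissolved compounds and 3 nM (final) calcitriol agonist are added. Incubation continues 16 h at 37C; FRET beta-lactamase substrate then develops 2 h at room temperature.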

[16] = qHTS assay for small molecule agonists of the antioxidant response element (ARE) signaling pathway - cell viability counter screen (AID 743203; calls by dose curve; further: nearly all actives have a fitted effect of over 55% in size)
In short: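 Compounds in DMSO were pinned onto ARE-bla HepG2 cells plated 5 hrs earlier at 2,000 cells/well. Sixteen hours later at 37C/5% CO2, CellTiter-Glo was added and luminescence measured after 30 min at room temperature.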

[17] = qHTS assay for small molecule activators of the heat shock response signaling pathway - cell viability counter screen (AID 743209); further: nearly all actives have a fitted effect of over 50% in size
In short: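 Counter screen for cytotoxicity in HeLa HSE-bla reporter cells. Treatment was 5 h at 37 C; viability was detected by luminescent ATP assay (CellTiter-Glo) in the same wells as the beta-lactamase read.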

[18] = qHTS assay to identify small molecule antagonists of the peroxisome proliferator-activated receptor delta (PPARd) signaling pathway - cell viability counter screen (AID 743213); further: nearly all actives have a fitted effect of over 50% in size
In short: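 PPARd-bla HEK293H cells (3000/well) got compound plus 300 nM L165041 agonist for 17 h at 37 C. Viability in the same wells came from CellTiter-Glo luminescence after 30 min at room temperature.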

[19] = target: Bile acid receptor (Homo sapiens) (UniProt Q96RI1); test: qHTS assay to identify small molecule antagonists of the farnesoid-X-receptor (FXR) signaling pathway (AID 743217; active means well fitted inhibition curve with a large enough effect in the signal ratio in the repeat runs, not every such curve was filed as active; the % refers to the signal ratio)
Bile acid receptor (Homo sapiens), sequence (Q96RI1 whole entry, looked up): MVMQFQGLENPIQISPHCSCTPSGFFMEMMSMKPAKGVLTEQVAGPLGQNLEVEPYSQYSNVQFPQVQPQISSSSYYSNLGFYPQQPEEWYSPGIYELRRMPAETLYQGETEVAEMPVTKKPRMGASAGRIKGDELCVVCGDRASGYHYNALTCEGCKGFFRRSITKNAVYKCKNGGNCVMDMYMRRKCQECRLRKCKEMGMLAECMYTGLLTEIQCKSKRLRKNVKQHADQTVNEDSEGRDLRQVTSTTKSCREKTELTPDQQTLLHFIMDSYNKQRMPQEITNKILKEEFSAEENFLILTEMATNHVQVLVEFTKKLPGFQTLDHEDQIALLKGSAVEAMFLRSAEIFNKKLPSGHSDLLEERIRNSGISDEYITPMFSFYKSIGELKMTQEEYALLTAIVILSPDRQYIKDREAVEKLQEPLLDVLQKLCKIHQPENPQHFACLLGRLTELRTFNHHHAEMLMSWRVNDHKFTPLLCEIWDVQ
In short: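 In this cell-based antagonist screen, inhibition of CDCA-driven (50 uM final) UAS-beta-lactamase expression in HEK 293T cells was measured by FRET fluorescence following 16 h compound exposure at 37 °C.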

[20] = target: Bile acid receptor (Homo sapiens) (UniProt Q96RI1); test: qHTS assay to identify small molecule agonists of the farnesoid-X-receptor (FXR) signaling pathway (AID 743220; active means well fitted activation curve with a large enough effect in the signal ratio in the repeat runs, not every such curve was filed as active; the % refers to the signal ratio)
In short: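 Beta-lactamase reporter under UAS control in GeneBLAzer FXR HEK 293T cells (5000/well) measured with LiveBLAzer FRET substrate after 2 h at room temperature. Compound exposure lasted 16 h at 37C.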

Measured: Potency

CCC(Cl)CCl (stereo not drawn)
inactive: [1] | [2] | [3] | [4] | [5] | [6] | [7] | [8] | [9] | [10] | [11] | [12] | [13] | [14] | [15]

CC(Cl)C(C)Cl (stereo not drawn)
inactive: [1] | [2] | [3] | [4] | [5] | [6] | [7] | [16] | [17] | [9] | [10] | [18] | [11] | [19] | [12] | [20] | [13]

COc1c(C(C)(C)C)cc([N+](=O)[O-])c(C)c1[N+](=O)[O-]
inactive: [1] | [2] | [3] | [4] | [5] | [6] | [7] | [16] | [8] | [9] | [10] | [18] | [11] | [12] | [13] | [14] | [15]

CCC(Br)(CC)C(=O)NC(N)=O
inactive: [1] | [2] | [3] | [4] | [5] | [6] | [16] | [17] | [8] | [9] | [10] | [18] | [19] | [12] | [20] | [14] | [15]

ClCCCCBr
inactive: [1] | [2] | [3] | [4] | [5] | [6] | [7] | [16] | [17] | [8] | [9] | [10] | [18] | [19] | [20] | [13] | [14] | [15]

C=CC(=O)OC(C)(C)C
inactive: [1] | [2] | [3] | [4] | [5] | [6] | [7] | [16] | [17] | [8] | [9] | [10] | [18] | [11] | [12] | [13] | [14]

ClC=C(Cl)Cl
inactive: [1] | [2] | [3] | [4] | [5] | [6] | [7] | [16] | [8] | [10] | [18] | [19] | [20] | [13]

C=CCCl
inactive: [1] | [2] | [3] | [4] | [5] | [6] | [7] | [16] | [8] | [9] | [10] | [18] | [11] | [12] | [13] | [14]

N#Cc1ccc(Cl)cc1
inactive: [1] | [2] | [3] | [4] | [5] | [6] | [7] | [8] | [10] | [18] | [12] | [13] | [14] | [15]

CCOP(=O)(OCC)SCCSCC
inactive: [1] | [2] | [3] | [4] | [5] | [6] | [7] | [16] | [17] | [8] | [9] | [18] | [13] | [14] | [15]

CC(C)(Cl)[N+](=O)[O-]
inactive: [1] | [2] | [3] | [4] | [5] | [6] | [7] | [16] | [8] | [10] | [18] | [11] | [19] | [20] | [13] | [14] | [15]

Nc1nc(N)nc(N)n1
inactive: [1] | [2] | [3] | [4] | [5] | [6] | [7] | [17] | [8] | [9] | [10] | [18] | [19] | [20] | [13] | [14] | [15]

CCCN(CC1CC1)c1c([N+](=O)[O-])cc(C(F)(F)F)cc1[N+](=O)[O-]
inactive: [1] | [2] | [3] | [4] | [5] | [6] | [7] | [17] | [8] | [10] | [18] | [19] | [20] | [13]

COc1cc(CC(C)N)cc2c1OCO2 (stereo not drawn)
inactive: [1] | [2] | [3] | [4] | [5] | [6] | [16] | [17] | [8] | [9] | [10] | [18] | [11] | [19] | [12] | [20] | [13]

C=CCC1([C@H](C)CCC)C(=O)NC(=O)NC1=O
inactive: [1] | [2] | [3] | [4] | [5] | [6] | [16] | [17] | [8] | [9] | [10] | [18] | [11] | [19] | [20] | [13] | [14] | [15]

c1ccc(C2CC2)c(OCC2=NCCN2)c1
inactive: [1] | [2] | [3] | [4] | [5] | [6] | [7] | [16] | [17] | [8] | [9] | [10] | [18] | [12] | [13] | [14]

O=S(=O)(Cl)c1ccccc1
inactive: [1] | [2] | [3] | [4] | [5] | [6] | [7] | [16] | [17] | [8] | [9] | [10] | [18] | [19] | [12] | [20] | [13] | [14] | [15]
